# Compounds with a hit are over-represented: about 6.9% of the library has one in this group of screens.
# NR3A LBD binder – NR3A (human) ligand-binding domain modulation; Tm shift relative to glycine control, % at 25 µM; 340,000 compounds, 2.5% hits; NR3A LBD differential scanning fluorimetry, Tm shift; 0% = protein alone, 100% = glycine-bound protein; AID 1259313;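 active means melting temperature shift of at least 10% of the positive control shift, at one fixed dose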
# CSC inhib – blocks cancer stem cells. cancer stem cell-like cells viability, luminescence. inhibition, % at 7.5 µM. 300,000 compounds, 1.1% hits. AID 2717; in the data active means inhibition above about 75%; inconclusive means no clear call, values can overlap the other calls; tested in HMLE shEcad cells
# Mdm2-MdmX inh – inhibitors of human Mdm2/MdmX interaction; O15151+Q00987; AID 485346; 330,000 compounds, 3% hits; SaOS-2 split-luciferase Mdm2/MdmX complementation, luminescence; inhibition, % at 8 µM;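 active means inhibition of at least 50% at 8 µM in the primary screen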
# Target sequence (O15151 whole entry, looked up): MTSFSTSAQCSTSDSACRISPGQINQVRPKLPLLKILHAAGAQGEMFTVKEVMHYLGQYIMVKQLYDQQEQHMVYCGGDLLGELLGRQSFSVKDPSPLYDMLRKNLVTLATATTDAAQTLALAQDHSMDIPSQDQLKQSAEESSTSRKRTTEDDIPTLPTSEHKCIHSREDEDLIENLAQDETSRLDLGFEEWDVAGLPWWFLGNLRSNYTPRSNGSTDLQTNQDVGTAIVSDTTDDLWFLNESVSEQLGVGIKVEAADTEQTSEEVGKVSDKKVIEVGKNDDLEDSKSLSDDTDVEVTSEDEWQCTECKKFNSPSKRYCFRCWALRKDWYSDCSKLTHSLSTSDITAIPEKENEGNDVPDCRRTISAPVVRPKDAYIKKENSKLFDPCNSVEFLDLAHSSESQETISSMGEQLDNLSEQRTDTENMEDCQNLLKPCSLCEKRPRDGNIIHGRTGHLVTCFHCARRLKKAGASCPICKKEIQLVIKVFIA
# Target sequence (Q00987 whole entry, looked up): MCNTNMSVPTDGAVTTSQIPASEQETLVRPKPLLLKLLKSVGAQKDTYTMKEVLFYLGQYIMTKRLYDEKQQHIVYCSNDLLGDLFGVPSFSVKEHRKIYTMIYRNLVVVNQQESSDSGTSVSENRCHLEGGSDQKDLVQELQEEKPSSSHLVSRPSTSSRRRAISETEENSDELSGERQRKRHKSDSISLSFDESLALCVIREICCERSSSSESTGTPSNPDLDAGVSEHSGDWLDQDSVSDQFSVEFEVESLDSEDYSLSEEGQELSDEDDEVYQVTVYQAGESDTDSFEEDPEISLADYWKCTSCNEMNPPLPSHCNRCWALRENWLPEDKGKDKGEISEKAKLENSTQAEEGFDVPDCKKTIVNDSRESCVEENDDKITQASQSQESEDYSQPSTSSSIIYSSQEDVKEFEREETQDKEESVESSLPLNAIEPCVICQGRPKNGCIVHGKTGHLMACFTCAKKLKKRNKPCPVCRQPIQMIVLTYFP
# MPTP inh – inhibitors of mitochondrial permeability transition pore | isolated mouse mitochondria, Ca2+ swelling absorbance, 30 min | inhibition, % at 10 µM | 360,000 compounds, 1.4% hits | AID 602449;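 active means inhibition of 50% or more, scaled per plate between neutral and stimulator controls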;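 further: 0% = DMSO wells given calcium and 100% = 1 mM EGTA wells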
# SKKanGAS inh – inhibitors of SKKanGAS S. pyogenes growth in kanamycin (SK-promoter or general growth effect) | BacTiter-Glo, 6 h | inhibition, % at 7.5 µM | 300,000 compounds, 1.3% hits | AID 1662;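 active means mean replicate score, as percent of positive control median, at least 50; inconclusive means mean below 50 but one replicate at or above 50; inactive means mean and every replicate below 50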;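 further: strain carries kanamycin resistance gene driven by streptokinase promoter and grows in 40 µg/ml kanamycin; loss of luminescence reflects streptokinase promoter inhibition or plain growth inhibition; 0% = median of DMSO wells and 100% = positive control at its reference dose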
# Beta cell apopt – beta cell apoptosis inhibition. INS-1E cytokine-induced death, ATP luminescence, 48 h; percent of positive-control rescue, neutral wells zero. protection from apoptosis, % (concentration not given with the values). 300,000 compounds, 0.8% hits. AID 435005;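 active means Every replicate reaches about 75%, or at least half do and their mean reaches it too, limit read from the data; inconclusive means At least half of replicates reach the limit but their mean does not; inactive means Under half of replicates reach the limit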;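 further: 0% = cytokine-treated negative control wells and 100% = positive control rescue; higher means more ATP so stronger rescue from cytokine killing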
# * hit, by the source's call; u = inconclusive; x = no result shown.
SMILES,NR3A LBD binder,CSC inhib,Mdm2-MdmX inh,MPTP inh,SKKanGAS inh,Beta cell apopt
C[C@H]1CN([C@@H](C)CO)C(=O)CCCn2nncc2CO[C@@H]1CN(C)Cc1cccc(C(=O)O)c1,x,x,x,0,x,x
COc1ccc(Nc2cc(Nc3ccccc3)ncn2)cc1,31*,7,-47,-1,-4,-6
O=C(Oc1ccc[nH]c1=O)c1ccccc1,x,x,x,0,x,x
O=C(O)CN1C(=O)/C(=C\c2cccc(OCc3ccccc3F)c2)SC1=S,31*,19,-3,2,7,2
COc1ccc(C2CC(c3ccc(C)cc3)=NN2C(=O)CCC(=O)O)cc1OC (configuration not stated),x,-9,9,1,-1,1
COc1ccc(-n2c(-c3ccc(Cl)cc3)c[n+]3c2CCc2ccccc2-3)cc1,-2,-1,18,0,-10,110*
CC[C@@H]1C(c2ccc(F)cc2)=NN(c2ccc(Br)cc2)[C@H]1C(=O)N1CCOC1=O,19*,x,22,-3,x,x
Cc1ccc(Sc2cc(C)nc(-c3ccccn3)n2)cc1,0,-3,-4,2,85*,87*
Cc1nn(C(=O)c2cccnc2)c(C)c1Sc1ccc(Br)cc1,-29,-1,14,7,63*,-16
COc1ccc(Br)cc1CNC(=O)CCN1C(=O)COc2ccccc21,23*,-8,-2,-2,4,-7
O=C(N/N=C/c1ccccc1Br)c1cccc(S(=O)(=O)N2CCOCC2)c1,0,x,15,-2,x,-7
O=[N+]([O-])c1ccc(N/N=C/c2c[nH]c3ccccc23)cc1,30*,96*,25,6,8,12
Cc1cc2nc(-c3ccc(SCC(=O)Nc4ccc5c(c4)OCCO5)nc3)[nH]c2cc1C,15*,17,46,1,21,13
Cc1ccc(Cl)cc1N1CCN(C(CC(C)C)c2nnnn2CC2CCCO2)CC1 (configuration not stated),-2,101*,24,4,-3,5
COc1ccc(/C=C/C(=O)c2oc3ccc(F)cc3c2C)cc1,13*,-1,-12,4,-7,1
Cc1ccc(NC(=O)c2ccc(=O)n(CC(=O)Nc3ccccc3)n2)cc1,0,-6,-3,-1,1,2
COc1cc(CNc2ncnc3c2ncn3[C@H]2CN(Cc3ccco3)C[C@@H](CO)O2)cc(OC)c1OC,x,x,x,-2,x,x
CCN(CC)S(=O)(=O)c1ccc2oc(C(=O)NCCN3CCOCC3)c(C)c2c1,58*,-2,-4,-3,-6,-1
CC(C)N(CC#CCC(O)(c1ccccc1)C1CCCC1)CCO (configuration not stated),2,4,5,-1,3,-4
COc1cc(OC)cc(-c2noc([C@@H]3O[C@H](CO)[C@H](O)[C@H](O)[C@H]3O)n2)c1,x,x,x,-1,x,x
CCc1cc2cccc(C)c2nc1SCC(=O)c1ccc(NC(C)=O)cc1,7,121*,-5,2,-13,0
COC(=O)C1CCN(C(=O)c2cc(-c3ccc(Cl)s3)nc3ccccc23)CC1,0,x,40,1,x,101*
CCCCc1ccc(NC(=S)Nc2ccc(Nc3ccc(OC)cc3)cc2)cc1,12*,-6,36,28,-5,x
Cc1cccc(C)c1-n1nnnc1C(c1ccccc1)N1CCN(C/C=C/c2ccccc2)CC1 (configuration not stated),x,x,x,0,x,x
COc1ccc(/C=C/C(=O)Nc2ccc(S(=O)(=O)N3CCOCC3)cc2)c(OC)c1,25*,x,-24,-1,x,14
SMILES,NR3A LBD binder,CSC inhib,Mdm2-MdmX inh,MPTP inh,SKKanGAS inh,Beta cell apopt
C/C(=N\O)c1ccc(N2C(=O)C3CC=C(Cl)CC3C2=O)cc1 (configuration not stated),2,-6,-83,0,-1,19
O=S(=O)(N/N=C\c1cn(-c2ccccc2)nc1-c1ccccc1)c1ccccc1,20*,8,20,6,6,0
CCN1C(=O)[C@H]2[C@@H](c3ccc(Cl)cc3)N3C(=O)CN(CCOC)C(=O)[C@@]3(C)[C@H]2C1=O,0,19,16,-1,2,0
O=C(Nc1ccc(O)c(-c2nc3ccccc3o2)c1)C1(c2ccc(Br)cc2)CCCC1,0,84*,20,12,7,4
COc1cccc(NC(=O)CCN2C(=O)C3CC=CCC3C2=O)c1 (configuration not stated),2,-3,-19,0,-7,2
CCOC(=O)c1c(NC(=O)COc2ccc3ccc(=O)oc3c2)sc(C(=O)N(C)C)c1C,3,12,11,-2,-7,-2
Clc1cccc(Nc2nc(-c3cccnc3)cs2)c1,27*,17,-108,5,-24,3
Cc1ccc(S(=O)(=O)N(C)C)cc1NC(=O)COC(=O)Cc1cccs1,1,-13,0,-2,-4,-2
C/C=C(\C)C(=O)NNC(=O)c1sc(-c2ccccc2)nc1C,-4,-10,18,1,-1,-4
O=C(CN1C(=O)NC(c2ccccc2)(c2ccccc2)C1=O)NCc1ccc(F)cc1,3,-3,-1,-1,x,-5
O=C(Nc1ccc(F)cc1)Oc1ccc[nH]c1=O,12*,5,14,3,-3,-9
CC(C)(C)NC(=S)NCC1CC1,1,-6,21,4,4,-12
CN(C)CCCNC(=O)/C(=C/c1ccc(-c2ccc([N+](=O)[O-])cc2)o1)NC(=O)c1ccccc1,2,36,24,1,2,3
C=C[C@@H]1c2c(F)cccc2N(S(=O)(=O)c2ccc(C)cc2)[C@H](c2ccc(C(=O)OC)cc2)C1(C#N)C#N,-2,15,14,-2,x,5
COc1ccc(CN2C(=O)[C@@H]3Cc4c([nH]c5ccccc45)C(C)(C)N3C2=O)cc1,12*,16,14,-1,5,7
CCc1cccc(NC(=O)C2CCCN2C(=O)Nc2ccc(C)cc2)c1 (configuration not stated),-1,-5,13,1,-3,-6
Cc1cccc2c(C(=O)N3CCCCC3)cc(-c3ccccc3)nc12,-1,45,3,1,4,-1
COc1ccc(NC(=O)Cn2c(NCC(C)O)nc3ccccc32)cc1Cl (configuration not stated),2,6,13,1,-3,-3
COc1cc2ccccc2cc1C(=O)N/N=C/c1cccnc1,83*,34,33,-1,-3,0
COc1cccc(/C=N/NC(=O)c2nnn(-c3nonc3N)c2CN(C)c2ccccc2)c1,20*,-3,0,-1,15,0
CC(C)c1c(C(=O)N/N=C/c2cccc(OCc3ccc(F)cc3)c2)nnn1-c1nonc1N,27*,26,27,6,87*,0
CC(C)=CCCC(C)CN1CCC(n2nccc2NC(=O)C2CCCC2)CC1 (configuration not stated),-4,-11,47,1,48,x
O=C(/C=C/c1ccccc1)NC(=S)NNC(=O)c1ccco1,-2,-12,19,-5,76*,3
CC(=O)OCC1=C(C(=O)O)N2C(=O)[C@@H](NC(=O)Cc3cccs3)[C@H]2SC1,-4,-15,7,-2,103*,0
Cn1c(=O)c(C(=O)NNC(=O)c2ccccc2F)c(O)c2ccccc21,-3,x,50,1,61*,0
COc1cccc2sc(NC(=O)c3ccc(Br)s3)nc12,11*,7,21,0,1,18
CCCCCCN[C@H]1CCC2C3CC=C4C[C@@H](O)CC[C@]4(C)C3CC[C@@]21C (some centres not stated),-1,62,35,25,x,8
